± gives the standard deviation.
Columns and labels:
[1] = tested on: MILI (PIWIL2) piRISC loaded with L1MC piRNA (26 nt); assay: pre-steady-state target cleavage rate (min^-1); guide: L1MC piRNA 5'p-UAACUAAAUACUAUGCAAGCUGUAGG; higher = faster piRNA-guided slicing of the target
In short: (§1)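 In Cleave-'n-Seq, a transcribed, DNA-blocked target RNA library (0.1 nM) was combined with 1 nM active affinity-purified piRISC bearing one synthetic guide, with or without 500 nM GTSF1 partner protein. Reactions ran in HEPES–potassium acetate buffer at 33 °C for 0–8 or 0–960 min. Uncleaved targets were sequenced and normalised to depth and to weakly complementary targets, three trials were pooled, and k3 was capped at 0.0001 min^-1. The pre-steady-state cleavage rate was obtained by fitting a burst-and-steady-state model.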

[2] = tested on: EfPiwi piRISC loaded with L1MC piRNA (26 nt); assay: pre-steady-state target cleavage rate (min^-1); auxiliary factor: 500 nM Ephydatia muelleri Gtsf1; guide: L1MC piRNA 5'p-UAACUAAAUACUAUGCAAGCUGUAGG; MIWI and MILI are mouse PIWI proteins and EfPiwi is from a freshwater sponge; tags in brackets are library labels; higher = faster piRNA-guided slicing of the target
In short: as §1

[3] = auxiliary factor: 500 nM mouse GTSF1
[4] = auxiliary factor: none (no GTSF1)

Sequence | pre-steady-state target cleavage rate [1, 3] | pre-steady-state target cleavage rate [1, 4] | pre-steady-state target cleavage rate [2]
UCCUGGAUGUCAUUGCAUAGUAUUUAGUUA | 0.0928 ± 0.015 | 0.0087 ± 0.0027 | 
UCCUGGAUGUCGUUGCAUAGUAUUUAGUAUA | 0.127 ± 0.03 | 0.00811 ± 0.0035 | 
UCCUGGAUGUCGUUGCAUAAUAUUUAGUUA | 0.0662 ± 0.017 | 0.00621 ± 0.0023 | 
UCCUGGAUCAGCUUGGAUAGUAUAUAGUUA | 0.124 ± 0.018 | 0.00459 ± 0.0024 | 
UCCUGGUACUGCUUGCAUACUAUUUAGUUA | 0.0502 ± 0.015 | 0.00418 ± 0.0039 | 
UCCUGGAUGACCUUGCAUACUAUUUAGUUA | 0.062 ± 0.019 | 0.00358 ± 0.0034 | 
UCCUCCUACACGUUGCAUAGUAUUUAGUUA | 0.321 ± 0.021 | 0.00729 ± 0.0026 | 
UCCUGGAUGUCGUUGCAUAGUACUUUAGUUA | 0.0156 ± 0.0059 | 0.00645 ± 0.0028 | 
UCCUGGAUGAGCAUGGAUAGUAUUUAGUUA | 0.189 ± 0.019 | 0.0105 ± 0.0024 | 
UCCUGGAUGUGCUUGCAUACAAUUUAGUUA | 0.00405 ± 0.0039 | 0.0028 ± 0.0024 | 
UCCUGGAUGUGCAUGCAUAGUAUAUAGUUA | 0.19 ± 0.029 | 0.00367 ± 0.0031 | 
UCCUGGAUGUCGAUGCAUAGUAUUUAGUA | 0.0708 ± 0.011 | 0.00401 ± 0.0022 | 
UCCUGGAUGUCCUUGCAUACAUUUUAGUUA | 0.00731 ± 0.0047 | 0.00422 ± 0.0019 | 
UCCUGGAUGUGCUUGCAUAGUAUUUAGUGUA | 0.101 ± 0.015 | 0.00366 ± 0.0034 | 
UCCUGGAUGAGCAUGCAUAGUAUUUAGUUA | 0.199 ± 0.016 | 0.00939 ± 0.0029 | 
UCCUGGAUGAGGUAGCAUAGUAUUUAGUUA | 0.0611 ± 0.0091 | 0.00664 ± 0.0022 | 
UCCUGGAUGUCGAUGCAUAGUAUUUGAGUUA | 0.125 ± 0.027 | 0.00324 ± 0.0024 | 
UCCUGGAUCAGCUUGCAUAGUUAUUAGUUA | 0.0248 ± 0.01 | 0.00466 ± 0.0024 | 
UCCUGGUACAGCAAGCAUAGUAUUUAGUAA | 0.239 ± 0.029 | 0.00526 ± 0.0023 | 
UCCUGGAACAGCUUGCAUAGUAUUCAGUUA | 0.228 ± 0.042 | 0.00292 ± 0.0026 | 
UCCUGGAUGUCCUUGCAUAGUAUAUAGUUA | 0.149 ± 0.026 | 0.00505 ± 0.0026 | 

Sequence | pre-steady-state target cleavage rate [1, 3] | pre-steady-state target cleavage rate [1, 4] | pre-steady-state target cleavage rate [2]
UCCUGGAACAGCUUGCAAAGUUUUUAGUUA | 0.0201 ± 0.0064 | 0.0029 ± 0.0026 | 
UCCUGGAUGAGCUAGCAAAGUAUUUAGUUA | 0.0455 ± 0.0079 | 0.00456 ± 0.0024 | 
UCCUGGAUGUCGAUGCAUAGUAAUUAGUUA | 0.0524 ± 0.011 | 0.00499 ± 0.0021 | 
UCCUGGAUGUCGAUGCAUAGUGAUUUAGUUA | 0.00445 ± 0.0044 | 0.00429 ± 0.0023 | 
UCCUGGAUGUCGAUGCAUAGUAUCUUAGUUA | 0.0692 ± 0.013 | 0.00487 ± 0.0024 | 
UCCUGGAUGAGUUUGCAUAGUAUUUAGUUA | 0.17 ± 0.023 | 0.0059 ± 0.0028 | 
UCCUGGAUGAGCAUGCAUAGUAUUUAGAUA | 0.166 ± 0.024 | 0.00498 ± 0.0025 | 
UCCUGGAUGAGCUUGCUUAGUAUAUAGUUA | 0.103 ± 0.02 | 0.00937 ± 0.0029 | 
UCCUGGAUCAGCUUGCAUAGUGAUUUAGUUA | 0.0194 ± 0.0067 | 0.00404 ± 0.0022 | 
UCCUGGUACAGCAUGCAUAGUAUAUAGUUA | 0.241 ± 0.038 | 0.00583 ± 0.0028 | 
UCCUGGAUGAGCUUGCUUUGUAUUUAGUUA | 0.0408 ± 0.01 | 0.00403 ± 0.0028 | 
UCCUGGAUGUGCUUGCAAAGUAUAUAGUUA | 0.0264 ± 0.0072 | 0.00311 ± 0.0024 | 
UCCUGGAUGAGCUUGCAUAGUAUUUAGUAUA | 0.218 ± 0.028 | 0.00501 ± 0.0033 | 
UCCUGGAACAGCUAGCUUAGUAUUUAGUUA | 0.186 ± 0.015 | 0.0065 ± 0.0023 | 
UCCUGGAUGUCGAUGCAUAGUAUUUAGUAUA | 0.0977 ± 0.016 | 0.00504 ± 0.0027 | 
UCCUGGAUGUGCUUGCUAAGUAUUUAGUUA | 0.0146 ± 0.0062 | 0.00546 ± 0.0023 | 
UCCUGGAUGUCGUUGCAUAGUAUAUAGUUA | 0.155 ± 0.028 | 0.00761 ± 0.0026 | 
UCCUGGAACACGAUGCAUAGUAUUUAGUAA | 0.0953 ± 0.013 | 0.00313 ± 0.0029 | 
UCCUCGUACAGCUUGCAUAGUAUAUAGUUA | 0.251 ± 0.02 | 0.00528 ± 0.0018 | 0.0103 ± 0.0042
UCCUGGUACAGCUUGCAUAGUAUUUAGUUU [g2:g24:cont:t1U] | 0.249 ± 0.016 | 0.0218 ± 0.0053 | 0.117 ± 0.038
UCCUGGAUCAGCUUGCAUUGUAUUUUGUUA | 0.1 ± 0.019 | 0.00344 ± 0.0026 | 

Sequence | pre-steady-state target cleavage rate [1, 3] | pre-steady-state target cleavage rate [1, 4] | pre-steady-state target cleavage rate [2]
UCCUGGAUGUGCUUGCAUAGUAUUUAAGUUA | 0.158 ± 0.018 | 0.00961 ± 0.0032 | 
UCCUGGAACAGCUUGGUUAGUAUUUAGUAA | 0.188 ± 0.035 | 0.00709 ± 0.0024 | 
UCCUGGAACAGCUUGCAUAGUAUUUAGUGUA | 0.231 ± 0.018 | 0.00523 ± 0.0026 | 0.00557 ± 0.0021
UCCUGGAUGUCCUUGCAUUGUAUAUAGUUA | 0.0803 ± 0.022 | 0.00438 ± 0.0024 | 
UCCUGGAUCAGCUUGCUUAGUAUUUUGUUA | 0.16 ± 0.015 | 0.00583 ± 0.0022 | 
UCCUGGUACAGUCUUGCAUAGUAUUUAGUUA | 0.254 ± 0.033 | 0.0122 ± 0.0047 | 
UCCUGGAUGUCGAUGCAUAGUAGUUUAGUUA | 0.0201 ± 0.005 | 0.00577 ± 0.0027 | 
UCCUGGAUGUACUUGCAUAGUAUUUAGUUA | 0.0966 ± 0.016 | 0.0107 ± 0.0025 | 0.00383 ± 0.0029
UCCUGCUACAGCUUGCAUAGUAUUUAGUUG [g2:g25:cont:t1G] | 0.145 ± 0.013 | 0.0083 ± 0.0024 | 0.00685 ± 0.0019
UCCUGGUACAGCAUGCAUAGUAAUUAGUUA | 0.193 ± 0.025 | 0.013 ± 0.0032 | 
UCCUGGAUCAGGUUGCAUAGUAUUUAGUUA | 0.182 ± 0.02 | 0.00807 ± 0.0024 | 0.0232 ± 0.0061
UCCUGGUACAGCUUCCAAAGUAUUUAGUUA | 0.138 ± 0.028 | 0.00693 ± 0.0027 | 
UCCUGGAACAGCUUGCAUAGAUAUUUAGUUA | 0.0184 ± 0.0071 | 0.00387 ± 0.0025 | 
UCCUGGAUGUCGAUGCCUAGUAUUUAGUUA | 0.0127 ± 0.0028 | 0.00351 ± 0.0023 | 
UCCUGGUACAGCUUGCUAUGUAUUUAGUUA | 0.0246 ± 0.0085 | 0.00465 ± 0.0027 | 
UCCUGGAUGUCCUUGCAUAGAUAUUUAGUUA | 0.00754 ± 0.004 | 0.00426 ± 0.0023 | 
UCCUGGUUCAGCUUGCUUAGUAUUUAGUUA | 0.199 ± 0.017 | 0.0104 ± 0.003 | 0.0145 ± 0.0054
UCCUGGAUGUGCUUGCAAUGUAUUUAGUAA | 0.0131 ± 0.0037 | 0.00545 ± 0.0027 | 
UCCUGGAUGAGCUUGCAUAGUUAUUAGUUA | 0.00731 ± 0.0048 | 0.00364 ± 0.0023 | 
UCCUGGAUGAGGUUGGAUAGUAUUUAGUUA | 0.132 ± 0.021 | 0.00824 ± 0.0025 | 
